# Test results: PubChem BioAssay AID1031 (Columbia University Molecular Screening Center, 2008)
# The other results are listed elsewhere or left out. Unmarked numbers belong to inactive results. No rule for the calls is given here.
# Biological target: Tyrosine-protein phosphatase non-receptor type 22 (Homo sapiens) (UniProt Q9Y2R2)
# Assay: LYP phosphatase activation, single-dose recheck – biochemical, DiFMUP fluorescence, single concentration, confirmation (AID 1031)
# Conditions: Recombinant LYP, at 2 µM, hits give high values, zero set by plate's median compound well
# Tyrosine-protein phosphatase non-receptor type 22 (Homo sapiens), sequence (Q9Y2R2 whole entry, looked up): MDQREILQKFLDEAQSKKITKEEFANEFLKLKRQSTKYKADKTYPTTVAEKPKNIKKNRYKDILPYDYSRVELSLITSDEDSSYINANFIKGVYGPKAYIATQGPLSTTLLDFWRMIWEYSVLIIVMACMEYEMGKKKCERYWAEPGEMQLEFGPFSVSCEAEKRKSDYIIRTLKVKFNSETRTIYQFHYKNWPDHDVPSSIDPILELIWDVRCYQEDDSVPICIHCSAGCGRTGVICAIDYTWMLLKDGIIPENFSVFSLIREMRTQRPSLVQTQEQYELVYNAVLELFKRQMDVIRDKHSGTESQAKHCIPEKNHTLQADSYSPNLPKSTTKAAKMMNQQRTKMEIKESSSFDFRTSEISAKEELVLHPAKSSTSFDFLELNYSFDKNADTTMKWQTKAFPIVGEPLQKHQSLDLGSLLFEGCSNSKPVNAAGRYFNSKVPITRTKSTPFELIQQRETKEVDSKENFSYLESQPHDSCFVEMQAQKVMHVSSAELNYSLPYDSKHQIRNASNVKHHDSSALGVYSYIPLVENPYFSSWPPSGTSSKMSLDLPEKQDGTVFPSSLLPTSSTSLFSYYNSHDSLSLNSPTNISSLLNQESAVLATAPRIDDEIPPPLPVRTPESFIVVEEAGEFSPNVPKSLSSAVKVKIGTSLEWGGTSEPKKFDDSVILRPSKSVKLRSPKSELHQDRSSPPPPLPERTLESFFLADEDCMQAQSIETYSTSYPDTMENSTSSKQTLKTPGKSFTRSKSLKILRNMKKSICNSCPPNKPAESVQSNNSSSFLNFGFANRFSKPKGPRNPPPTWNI
row,Compound,activation [%]
1,Cc1ccccc1NC(=O)c1cc(S(=O)(=O)N2CCOCC2)cs1,-3.6
2,N#CCCn1ncc2ccccc21,5.5
